Source: PubChem BioAssay AID588591 (National Center for Advancing Translational Sciences (NCATS), 2011)
The whole screen tested about 390,000 compounds, of which about 4,700 (1.2%) were called active. Roughly 4% stayed inconclusive and do not appear here. What follows is part of a selection rich in actives, with near analogues and random picks from the rest. A number with no mark means an inactive call. Calls follow the shape of the dose curve; as a rule, active = well fitted inhibition curve with a large enough effect; inconclusive = small, poorly fitted or top-dose-only effect, or another doubt; inactive = no such curve, though single readings can be large or run the other way.

target: DNA polymerase eta (Homo sapiens) (UniProt Q9Y253); assay: qHTS for Inhibitors of Polymerase Eta; conditions: recombinant Pol eta, fluorescent DNA replication assay; series mostly up to 114 µM; activity change, negative = inhibition: at the top concentration
How it was run: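 Pol eta at 10 nM preincubated with compounds 15 min at room temperature; reaction started with fluorescent substrate (50 nM final) and read kinetically at 0 and 10 min.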
% is scaled to controls: 0 for no effect and ±100 for the full control effect; potency is read from the fitted curve at half-maximal effect.

Sequence of DNA polymerase eta (Homo sapiens) (Q9Y253 whole entry, looked up): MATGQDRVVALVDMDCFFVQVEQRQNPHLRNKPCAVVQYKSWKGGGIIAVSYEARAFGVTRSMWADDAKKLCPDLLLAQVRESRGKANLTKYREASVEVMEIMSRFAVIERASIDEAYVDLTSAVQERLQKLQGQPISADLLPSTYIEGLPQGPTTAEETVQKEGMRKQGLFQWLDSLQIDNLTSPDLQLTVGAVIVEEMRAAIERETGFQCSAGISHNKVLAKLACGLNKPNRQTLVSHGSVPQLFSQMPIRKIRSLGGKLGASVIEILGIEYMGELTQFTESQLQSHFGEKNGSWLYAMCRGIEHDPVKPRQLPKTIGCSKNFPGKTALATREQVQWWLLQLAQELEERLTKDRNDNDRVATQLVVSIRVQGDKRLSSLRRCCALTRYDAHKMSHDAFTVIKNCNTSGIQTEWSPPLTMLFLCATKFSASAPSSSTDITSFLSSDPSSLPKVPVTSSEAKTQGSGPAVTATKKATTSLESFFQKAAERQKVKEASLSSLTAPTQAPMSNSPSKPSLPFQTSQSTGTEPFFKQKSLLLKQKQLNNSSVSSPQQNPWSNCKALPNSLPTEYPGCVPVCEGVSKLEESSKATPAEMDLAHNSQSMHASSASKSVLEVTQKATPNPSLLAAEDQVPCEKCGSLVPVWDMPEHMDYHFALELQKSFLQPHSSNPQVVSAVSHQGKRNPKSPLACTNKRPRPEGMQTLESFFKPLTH

| SMILES | activity change, negative = inhibition [%] | Potency |
| --- | --- | --- |
| CSc1cccc(NC(=O)CN2C(=O)CCc3cc(S(=O)(=O)N4CCCCC4)ccc32)c1 | -5.6 | – |
| Cc1cccc(-n2ncc(C(=O)N3CCc4ccccc4C3)c2C2CCN(C(=O)OC(C)(C)C)CC2)c1 | -14.8 | – |
| O=C(COC(=O)c1ccc(F)cc1F)Nc1ncccn1 | – | 22.4 µM (active) |
| CCOCCCn1c(SCC(=O)Nc2ccc(CC)cc2)nc2ccccc2c1=O | -19.1 | – |
| Nc1ccc2[nH]c(=S)sc2c1 | – | 22.4 µM (active) |
| COc1ccc(Cn2ccnc2SCC(=O)Nc2ccc3c(c2)OCO3)cc1 | -9.75 | – |
| Cc1cc(C)c2nc(SCC(=O)N(C)C3CCS(=O)(=O)C3)cc(C)c2c1 (stereo not given) | -8.11 | – |
| O=C(Nc1ccc(OC(F)(F)F)cc1)C1CCCN(S(=O)(=O)c2ccc(Br)s2)C1 (stereo not given) | -15.9 | – |
| COc1ccc(C(=O)CSc2c(C(C)C)cnc3c2c(=O)n(C)c(=O)n3C)cc1 | -12.1 | – |
| O=C(COc1ccc2c(C(F)(F)F)cc(=O)oc2c1)Nc1ccc2c(c1)OCCO2 | -13.5 | – |
| COc1cccc(Nc2nc3ccccc3c3nncn23)c1 | -17.8 | – |
| COc1cc(OC)c(NC(=O)N2CC3CCCN3c3ccccc32)cc1Cl (stereo not given) | -7.73 | – |
| CCC1=Nc2cc(C(=O)NCCCOC(C)C)ccc2Sc2ccc(C)cc21 | -13.6 | – |
| CCC(=O)N1CCc2cc(Br)cc(S(=O)(=O)CCC(=O)N3CCN(c4ccc(F)cc4)CC3)c21 | -12.4 | – |
| Cc1ccc(OCC(=O)Nc2ccc3oc(=O)ccc3c2)cc1C | 2 | – |
| CC(=O)c1ccc(NC(=O)CSc2c(C(C)C)cnc3c2c(=O)n(C)c(=O)n3C)cc1 | -13.3 | – |
| Cc1csc2nc(COC(=O)c3ccccc3NC(=O)c3ccccc3Cl)cc(=O)n12 | -7.27 | – |
| O=c1cc(CSc2ncn[nH]2)[nH]c2ccc(F)cc12 | -5.87 | – |
| O=S(=O)(NCCc1nnc2ccc(SCc3ccc(Cl)cc3Cl)nn12)c1ccccc1 | -23 | – |
| COc1ccc(CCNS(=O)(=O)c2cc(-c3cc(C)no3)ccc2C)cc1OC | -9.95 | – |
| Cc1cccc(N(C)C(=O)CS(=O)(=O)c2cccc3nsnc23)c1 | -12.6 | – |
| CC1(C)N=C(SCc2ccccc2Cl)c2ccccc2N1 | -4.35 | – |
| O=C(N/N=C/c1cccc([N+](=O)[O-])c1)C1CC(=O)N(c2ccc(Br)cc2)C1 (stereo not given) | -13.8 | – |
| O=C(CSc1oc(-c2ccco2)nc1S(=O)(=O)c1ccc(Cl)cc1)c1ccccc1 | -11 | – |

| SMILES | activity change, negative = inhibition [%] | Potency |
| --- | --- | --- |
| COC(=O)c1ccc(NC(=O)c2cnn(-c3ccc(Cl)cc3)c2C2CCN(C(=O)OC(C)(C)C)CC2)cc1 | -15.1 | – |
| Cc1cccc(C)c1-n1ncc(C(=O)NCCCN2CCCCC2)c1C1CCN(C(=O)OC(C)(C)C)CC1 | -12.6 | – |
| CC(=O)N1CCc2cc(S(=O)(=O)NC(Cc3ccccc3)C(=O)NCc3ccc(C)cc3)ccc21 (stereo not given) | -6.24 | – |
| O=C(O)CCn1cc(/C=C/C(=O)c2ccc(Cl)cc2)c(-c2cccc(Br)c2)n1 | – | 56.2 µM (active) |
| COc1ccccc1-c1nnc(C2CCN(C(=O)c3ccc(Cl)cc3)CC2)o1 | -19.5 | – |
| COc1cc([C@H](Cc2ccccc2)NC(C)=O)oc(=O)c1 | – | 20 µM (active) |
| CCN(CCCNC(=O)c1cc2c(=O)n(CC)c3ccccc3c2s1)Cc1ccccc1 | -10.1 | – |
| CC1=C(C(=O)Nc2ccccc2)C(c2ccc(C)cc2)n2nc(SCc3ccccc3C)nc2N1 (stereo not given) | -12.8 | – |
| CCOc1cccc2c1N[C@@H](c1ccc(C(=O)O)cc1)[C@H]1CC=C[C@@H]21 | – | 8.91 µM (active) |
| Cc1ccc(C(=O)Oc2coc(CSc3nnc(NC(=O)c4cccs4)s3)cc2=O)cc1C | – | 7.94 µM (active) |
| CCOC(=O)C[C@H]1c2ccc(C(F)(F)F)cc2S(=O)(=O)N1c1ccccc1 | -11 | – |
| COc1ccc(CCNC(=O)c2ccc(CSCc3ccc(C)cc3)o2)cc1OC | -14.8 | – |
| Cc1cccc(NC(=O)NC2(C)CCS(=O)(=O)C2)c1 (stereo not given) | -8.75 | – |
| O=C(c1cnn(-c2ccc(F)cc2)c1-n1cccc1)N1CCN(c2ccc(F)cc2)CC1 | -8.06 | – |
| CC(C)(CNC(=O)c1ccc(Cl)c(S(=O)(=O)N2CCc3ccccc3C2)c1)N1CCOCC1 | -5.08 | – |
| CC(c1nnc(SCC(=O)Nc2sccc2C#N)n1-c1ccc(Cl)cc1)N(C)C (stereo not given) | 8.96 | – |
| Cc1ccn2c(=O)nc(SCC(=O)NCc3ccc(F)cc3)nc2c1 | – | 28.2 µM (active) |
| Cc1cccc(OCCSc2nc3ccccc3n2CC(=O)N2CCCCC2)c1C | -22.7 | – |
| CCOC(=O)C1CCN(C(=O)CSc2c3c(nc4ccc(Cl)cc24)CCCC3)CC1 | -10.1 | – |
| O=C(CSCc1ccc([N+](=O)[O-])cc1)NCCSCc1ccccc1 | -14.8 | – |
| CCN(C(=O)c1sc2cc(OC)ccc2c1Cl)c1ccccc1 | -18.2 | – |
| CCOc1cc(C2c3c(-c4ccc(Br)cc4)n[nH]c3C(=O)N2c2ccc(Cl)cc2)ccc1O (stereo not given) | -27.5 | – |
| O=C1Nc2ccc([N+](=O)[O-])cc2C1=Nc1cccc(CO)c1 | – | 20 µM (active) |
| COc1ccc(C)cc1Nc1nc2ccccc2c2nnc(C)n12 | -6.98 | – |

| SMILES | activity change, negative = inhibition [%] | Potency |
| --- | --- | --- |
| Cc1ccccc1NC(=O)CN1C(=O)N/C(=C\c2cccn2-c2cccc(C(=O)O)c2)C1=O | – | 3.16 µM (active) |
| Cc1cc(=O)n2[nH]c(-c3sccc3-n3c(C)ccc3C)cc2n1 | – | 22.4 µM (active) |
| Clc1ccccc1CSc1nnc(-c2ccco2)c(-c2ccco2)n1 | – | 25.1 µM (active) |
| NC(CSC(c1ccccc1)(c1ccccc1)c1ccc(-c2ccccc2)cc1)C(=O)O (stereo not given) | – | 25.1 µM (active) |
| O=c1c2ccccc2n(Cc2cccc(Cl)c2)c(=O)n1Cc1ccccc1 | -6.01 | – |
| COc1ccccc1NC(=O)COC(=O)Cc1ccc(S(=O)(=O)N2CCCCC2)s1 | -22.4 | – |
| Cc1ccc(Cc2cncc(O)c2)cc1S(=O)(=O)O | – | 25.1 µM (active) |
| CCOc1cccc2sc(N3CCN(C(=O)C4CC4)CC3)nc12 | -10.9 | – |
| Cc1ccc(CN2CCc3nc(N4CCN(C)CC4)ncc3C2)cc1 | -6.28 | – |
| COc1ccc(CCNC(=O)CCCn2c(=O)c3ccccc3n(Cc3ccc(C)cc3)c2=O)cc1OC | -10.4 | – |
| COc1cc(-c2noc(-c3ccc(N4CCCC4)c([N+](=O)[O-])c3)n2)cc(OC)c1OC | -17.7 | – |
| Cc1ccc(-c2nnc(Nc3cccc(Br)c3)c3ccccc23)cc1S(=O)(=O)NCC1CCCO1 (stereo not given) | -4.88 | – |
| CCCN1C(=O)C(O)(CC(=O)c2ccc(CC)cc2)c2cc(Br)ccc21 (stereo not given) | -2.45 | – |
| CCCS(=O)(=O)c1c(Nc2ccccc2C)sc(C(=O)c2ccccc2)c1N | -12 | – |
| COCCCn1c(SCC(=O)NC2CCCC2)nnc1-c1ccccc1 | -18.1 | – |
| CCc1nnc(NC(=O)CSc2nnc(COc3ccc(C#N)cc3)n2-c2ccccc2)s1 | -0.262 | – |
| COc1ccc(NC(=O)Cn2c(=O)n(CCC(C)C)c(=O)c3cccnc32)cc1Cl | -9.44 | – |
| COc1ccc(NC(=O)CSC2=Nc3ccccc3C3=NC(CC(=O)NCc4ccccc4OC)C(=O)N23)cc1Cl (stereo not given) | -18.3 | – |
| COc1ccc(CCNC(=O)c2cnc3sc(N4CCCCCC4)nn3c2=O)cc1OC | -23.6 | – |
| Cc1cccc2nc(-c3ccc(Cl)s3)c(Nc3ccc4c(c3)OCCO4)n12 | -5.2 | – |
| O=C(COC(=O)c1ccccc1O)NCc1ccco1 | – | 79.4 µM (active) |
| COc1cc(OC)c(NC(=O)c2cc(S(=O)(=O)N3CCCC3)cn2C)cc1Cl | -11.9 | – |
| Cc1ccnc(NC(=O)CCC(=O)N(CC(=O)NCCc2ccccc2)Cc2cccs2)c1 | -9.54 | – |
| Cc1cc(/C=C2\SC(=O)N(C)C2=O)c(C)n1-c1cccc(C(=O)O)c1 | – | 22.4 µM (active) |

| SMILES | activity change, negative = inhibition [%] | Potency |
| --- | --- | --- |
| Cc1cc2ccccc2n1CCNC(=O)c1ccc(F)cc1 | -11.5 | – |
| CCCCC12CN3CC(C)(CN(C1)C3c1ccc(O)c(OC)c1)C2=O (stereo not given) | -16.3 | – |
| CC(=O)c1ccc(NC(=O)CSc2nnc(NC(=O)Nc3ccccc3)s2)cc1 | -10.6 | – |
| CCOc1ccc(S(=O)(=O)N(CC(=O)NCCSCc2ccc(C)cc2)c2ccccc2)cc1 | -3.84 | – |
| COc1ccc2c(c1)c(N1CCCC1=O)c(C(=O)Nc1ccc(OC)c(Cl)c1)n2C | -3.83 | – |
| Cc1cc(C)cc(NC(=O)Cc2csc(C)n2)c1 | -1.34 | – |
| Cc1nn(-c2nc(-c3ccccc3)cc(C(F)(F)F)n2)c(C)c1Cl | -26.9 | – |
| O=C(c1ccc2c(c1)N(Cc1ccc(Cl)cc1)C(=O)c1ccccc1S2(=O)=O)N1CCCCC1 | -19.6 | – |
| CCOC(=O)c1ccc(NC(=O)CCn2cnnn2)cc1 | -12 | – |
| O=C(O)CCc1cccnc1 | -2.96 | – |
| COc1cc(/C=C/C(=O)OCC(=O)NC(=O)NCc2ccccc2)ccc1OCC#N | -9.71 | – |
| C/C(=N\Nc1cccc(C(=O)O)c1)c1ccc2c(c1)Nc1ccccc1S2 | – | 20 µM (active) |
| C=CCNC(=S)N1CCN(CCN=Cc2c(C)[nH]n(-c3ccc([N+](=O)[O-])cc3)c2=O)CC1 | -6.99 | – |
| O=C1/C(=C\c2cccnc2)CN(Cc2ccccc2)C/C1=C\c1cccnc1 | – | 50.1 µM (active) |
| NC(=O)CSc1nnc(NC(=O)c2ccc(Br)o2)s1 | – | 20 µM (active) |
| COc1ccc(C)cc1NC(=O)c1[nH]c(C)c(C(C)=O)c1C | -13.9 | – |
| O=C(CN1CCCCCC1)Nc1ccc(Br)cc1[N+](=O)[O-] | -11 | – |
| Cc1ccc2nc(SCC(=O)Nc3cccc4ccccc34)nc(=O)n2c1 | -0.878 | – |
| COc1ccc(NC(=O)CCc2nnc3n(CC(C)C)c(=O)c4ccccc4n23)cc1OC | -8.67 | – |
| Cc1cc(C)c(NC(=O)CSc2nc3nccnc3c(=O)n2CCc2c[nH]c3ccccc23)c(C)c1 | 9.05 | – |
| Cc1ccc(-c2nn(-c3ccccc3)cc2/C=C2\SC(=S)N(CCCCCC(=O)O)C2=O)o1 | – | 44.7 µM (active) |
| Cc1nc(C)c(-c2nnc(-c3cccc(S(=O)(=O)N(C)C)c3)o2)cc1C(=O)NN | -1.81 | – |
| Cc1ccc(CNC(=O)CCc2c(C)nc3nc(CNC(=O)OC(C)(C)C)nn3c2C)cc1 | -10.2 | – |
